From PubChem
hcGAS lum: Primary biochemical luminescence assay for human cyclic GMP-AMP synthase inhibitors; AID 1259398, 2018; inhibition, % at 12.5 µM; recombinant h-cGAS, ATP depletion, Kinase-Glo luminescence; 0.081% of 290,000 active; Q8N884;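 further: 0% = vehicle reaction and 100% = reaction without DNA for no activity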
Target sequence (Q8N884 whole entry, looked up): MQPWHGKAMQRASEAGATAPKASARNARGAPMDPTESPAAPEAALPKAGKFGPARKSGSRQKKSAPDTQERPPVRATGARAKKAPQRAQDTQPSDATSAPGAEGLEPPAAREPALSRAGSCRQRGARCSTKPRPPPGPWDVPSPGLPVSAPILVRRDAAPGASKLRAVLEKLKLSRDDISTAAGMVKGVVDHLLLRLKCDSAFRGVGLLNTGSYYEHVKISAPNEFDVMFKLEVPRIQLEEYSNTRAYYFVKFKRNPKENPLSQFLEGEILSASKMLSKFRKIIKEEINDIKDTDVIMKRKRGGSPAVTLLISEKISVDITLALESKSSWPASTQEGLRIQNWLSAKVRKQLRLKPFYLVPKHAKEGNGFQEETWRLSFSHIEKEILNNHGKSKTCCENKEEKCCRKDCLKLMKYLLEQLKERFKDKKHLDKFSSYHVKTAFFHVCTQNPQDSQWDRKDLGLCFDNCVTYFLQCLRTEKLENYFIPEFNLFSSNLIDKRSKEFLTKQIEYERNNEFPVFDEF
mcGAS lum: cyclic GMP-AMP synthase inhibitors, mouse, primary biochemical chemiluminescence; AID 1259399, 2018; inhibition, % at 12.5 µM; recombinant cGAS, Kinase-Glo ATP depletion luminescence; Q8C6L5; 0.15% of 160,000 active;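 further: 0% = negative control wells and 100% = reference inhibitor with no enzyme activity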
NPYLR7 agonist: agonists of mosquito NPYLR7 receptor, primary screen, cell-based, Aedes aegypti, calcium fluorescence, mosquito biting behavior; Aedes aegypti neuropeptide Y-like receptor 7 (NPYLR7); HEK293T NPYLR7/Galpha15, GCaMP6s calcium fluorescence; activation, % at 10 µM; 0.15% of 270,000 active; AID 1259423, 2018; in the data active means activation above about 40%;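 further: 0% = vehicle and 100% = reference agonist at the receptor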
Active calls of the source: *; · = no result given; ! = not confirmed by another sample. This is a sample that favours compounds with a hit; in the whole collection about 0.24% have one here. Unless noted, no stated cut-off is given here; in the data, active means inhibition above about 40%; inactive means the rest.

SMILES	hcGAS lum	mcGAS lum	NPYLR7 agonist
FC(F)(F)c1ccc(-c2nc3ccc(Cl)cn3c2NCc2ccccc2)cc1	-7.3	-8.4	47.2*
Cc1ccccc1-n1c(C)nnc1SCc1ccc(C(=O)Nc2ccc(F)cc2)cc1	4.4	3.7	·
C#CCOCC(O)CN(Cc1ccccc1C)C1CC1 (configuration not stated)	-4.2	-1.8	15.7
O=c1oc2c(CN3CCN(CCO)CC3)c(O)ccc2cc1-c1ccc(Cl)cc1	-7.8	-7.2	7.1
CCC(C)N(CC#Cc1ccccc1)Cc1nc[nH]c1C (configuration not stated)	-6.0	-8.2	5.7
COc1ccc(-c2nc(-c3ccccc3)c(-c3ccccc3)n2CC(=O)N2CCCC(O)C2)cc1 (configuration not stated)	1.9	·	10.2
CCCn1nc(C(=O)N2CCCC2)c2c1CCC(NCc1cnc3ccccc3c1)C2 (configuration not stated)	-20.7	-6.2	19.6
CC(=O)Nc1sc2c(c1-c1nc3ccccc3s1)CCN(C(C)C)C2	78.1*	103.9*	21.5
COc1ccc(-n2nc(C)c(-c3ccccc3)c2NC(=O)CN(C(=O)c2ccc3c(c2)OCO3)C(C)C)cc1	-12.3	-5.9	-1.6
O=C(C1=NN(c2ccccc2)C2C(=O)N(c3ccccc3)C(=O)C12)c1ccccc1 (configuration not stated)	-5.0	-3.6	64.5*
CCN1CC(=Cc2cc(C)n(C3CC3)c2C)C(=O)C(=Cc2cc(C)n(C3CC3)c2C)C1	-12.4	·	48.4*
O=C(NCc1ccncc1)c1cnn(CC(F)(F)F)c1-c1ccccc1	-3.6	-2.6	·
Cc1cc2nc3c(=O)[nH]c(=O)nc-3n(CC(O)C(O)C(O)CO)c2cc1C (configuration not stated)	0.2	·	172.5*
FC(F)(F)c1cc(-c2ccccc2)nc2ncnn12	-3.5	-6.6	3.3
CCC1CN(C(=O)c2cc(C(C)C)no2)CCC(=O)N1Cc1ccccc1 (configuration not stated)	-3.6	-0.1	1.7
Nc1ncnc2c1ncn2C1OC(COP(=O)(O)OP(=O)(O)OP(=O)(O)OP(=O)(O)OCC2OC(n3cnc4c(N)ncnc43)C(O)C2O)C(O)C1O (configuration not stated)	1.6	-1.1	20.3
N#CC(c1nc2ccccc2nc1NC1CCCCCCC1)S(=O)(=O)c1ccc(F)cc1 (configuration not stated)	1.3	·	3.3
CCC(=O)Nc1sc2c(c1-c1nc3ccccc3s1)CCN(C(C)C)C2	79.6*	97.3*	35.6
O=C(NCCN1CCCC1)C1(c2ccc(F)cc2)CCOCC1	-16.4	·	1.4
O=C1CCC([N+](=O)[O-])C(c2cccc(OCc3ccccc3)c2)N1 (configuration not stated)	-5.8	·	-11.3
CC(C)Oc1nc(-c2ccc(C(F)(F)F)cc2)n(-c2ccc(NC(=O)c3cc(Cl)cc(Cl)c3)cc2)n1	-6.5	-4.2	24.9
COc1cc(Cl)ccc1OCc1cc(C(=O)N2CCCC2c2ccc(F)cc2)no1 (configuration not stated)	-5.0	·	2.8
O=C(CCn1c(Cc2c(Cl)cccc2Cl)nc2ccccc21)NCCN1CCCC1	45.5*	-0.4	·
Fc1ccccc1-n1c(Cc2csc3nc(-c4ccccc4)nn23)n[nH]c1=S	-7.4	-3.2	5.2
O=C(CCl)N1CCN(c2cccc(Cl)c2)CC1	-10.5	69.9*	0.3
SMILES	hcGAS lum	mcGAS lum	NPYLR7 agonist
C=CCNC(=O)COc1cccc2c(=O)n(CCOC)ccc12	-6.9	-7.8	-0.4
CC(C)(C)c1ccc2oc(CN3CC(=O)N4CC[C@@H](O)C[C@H]4C3=O)nc2c1	-3.1	-6.9	13.3
Cn1cnc(-c2ccc(F)cc2)cc1=O	-6.0	-6.9	-3.0
CCOc1ccc(/C=C2N=C(/C=C/c3ccc(C)cc3)OC\2=O)cc1	-2.2	·	0.2
Cc1cc(C)cc(-c2nc3cc(C)ccn3c2NC(=O)CCl)c1	-6.2	42.3*	-10.4
CCOC(=O)C1=C(O)/C(=C\c2ccc(N(C)C)cc2)SC1=Nc1ccc(OC)cc1OC	1.5	0.1	79.1*
COc1cccc(CNC(=O)c2ccc(-c3cc(-c4cccc(C(F)(F)F)c4)n[nH]3)cc2)c1	-0.6	103.8*	-6.7
CCOC(=O)c1sc(NC(=O)CSc2nnc3ccccn23)c(C(=O)OCC)c1C	-6.2	-3.0	-1.7
CCCCC(=O)Oc1ccccc1C(=O)O	-5.9	-5.3	·
CCc1ccc(/C=C2\C(=O)NN(c3ccc(Cl)c(Cl)c3)C2=O)cc1	-8.2	14.7	5.7
COCC(=O)N1CCc2[nH]c3c(Cl)cc(Cl)cc3c2C1	48.2*	95.8*	1.4
O=C1C(Cl)=CC(=NS(=O)(=O)c2ccccc2)C(Cl)=C1Cl	58.6*	59.3*	-7.3
Oc1cc(O)c2c(c1)O[C@H](c1cc(O)c(O)c(O)c1)[C@H](O)C2	79.4*	24.7	·
CCOc1ccc(NC(C)=O)cc1	-4.2	·	71.1*!
COc1ccc(S(=O)(=O)Nc2ccc(N(C)C)c(CN(Cc3ccccc3)C(=O)c3ccccc3Cl)c2)cc1	-8.6	-6.8	·
O=C(Nc1ccc(NC2CCCCC2)cc1)c1nccc2ccccc12	-4.4	·	1.2
Fc1cccc2sc(Cl)nc12	2.8	-1.6	-25.4
CN(C)c1ncccc1CNC(=O)Cc1cn(C)c2ccccc12	-4.5	·	-0.4
